The source made the active and inactive calls.
How the values were obtained:
[1] = small molecules captured by biotinylated probe aFSTL3 – biochemical, small-molecule microarray, fluorescence 635/667, stem cell growth factor project, primary screen (AID 1064); conditions: higher = more signal;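 note: measures binding of the biotinylated anti-FSTL3 antibody to printed compounds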
[2] = binders from COS7 lysate, DM2A8 probe, primary screen, torsin A project, cell lysate, small-molecule microarray, fluorescence 635/667 (AID 1065); conditions: higher = more signal, COS7 lysate expressing mutant human TOR1A
[3] = small molecules captured by biotinylated probe aFGF2 – biochemical, small-molecule microarray, fluorescence 635/667, stem cell growth factor project, primary screen (AID 1067); conditions: higher = more signal;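 note: measures binding of biotinylated aFGF2 protein to printed compounds on slides; z-score merges feature fluorescence and signal-to-noise across triplicate slides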
[4] = small molecules captured by biotinylated probe aFGF10 – biochemical, small-molecule microarray, fluorescence 635/667, stem cell growth factor project, primary screen (AID 1071); conditions: higher = more signal;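 note: score merges 667 nm spot intensity and signal to noise from triplicate slides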
[5] = biological target: Neurogenic locus notch homolog protein 2 (Homo sapiens) (UniProt Q04721); assay: small molecules binding Notch2 protein – biochemical, small-molecule microarray, 635 nm fluorescence, stem cell growth factors, primary screen (AID 1073); conditions: higher = more signal
[6] = biological target: Pro-neuregulin-1, membrane-bound isoform (Homo sapiens) (UniProt Q02297); assay: small molecules binding neuregulin-1 protein – biochemical, small-molecule microarray, fluorescence 635/667, psychiatric disease protein project, primary screen (AID 1075); conditions: NRG1 binding, 635 nm fluorescence, higher = more signal;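 note: score combines 667 nm spot fluorescence with signal to noise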
[7] = tested on: Neuregulin-1 EGF-like domain; assay: small molecules binding NRG1 EGF domain – biochemical, small-molecule microarray, 635 nm fluorescence, primary screen (AID 1081); conditions: higher = more signal;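 note: binding of the protein to compounds printed on small-molecule microarray slides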
[8] = FRG1 expression reporter modulators in myotubes – cell-based, C2C12 myotubes, firefly/Renilla luciferase, luminescence, FRG1 inhibition for FSHD, primary screen (AID 1084); conditions: FRG1 promoter luciferase, higher = more signal, called active from +8 up or from −8 down
[9] = small molecules captured by biotinylated probe aFST – biochemical, small-molecule microarray, fluorescence 635/667, stem cell growth factor project, primary screen (AID 1086); conditions: higher = more signal;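 note: score merges 667 nm fluorescence with signal-to-noise of each printed compound spot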
[10] = binders of probe aHhip on microarray, primary screen, stem cell growth factor project, biochemical, small-molecule microarray, fluorescence 635/667 (AID 1087); conditions: higher = more signal;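 note: score merges spot fluorescence at 667nm with spot signal to noise ratio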

Sequence of Pro-neuregulin-1, membrane-bound isoform (Homo sapiens) (Q02297 whole entry, looked up, the tested form may be a part, canonical isoform): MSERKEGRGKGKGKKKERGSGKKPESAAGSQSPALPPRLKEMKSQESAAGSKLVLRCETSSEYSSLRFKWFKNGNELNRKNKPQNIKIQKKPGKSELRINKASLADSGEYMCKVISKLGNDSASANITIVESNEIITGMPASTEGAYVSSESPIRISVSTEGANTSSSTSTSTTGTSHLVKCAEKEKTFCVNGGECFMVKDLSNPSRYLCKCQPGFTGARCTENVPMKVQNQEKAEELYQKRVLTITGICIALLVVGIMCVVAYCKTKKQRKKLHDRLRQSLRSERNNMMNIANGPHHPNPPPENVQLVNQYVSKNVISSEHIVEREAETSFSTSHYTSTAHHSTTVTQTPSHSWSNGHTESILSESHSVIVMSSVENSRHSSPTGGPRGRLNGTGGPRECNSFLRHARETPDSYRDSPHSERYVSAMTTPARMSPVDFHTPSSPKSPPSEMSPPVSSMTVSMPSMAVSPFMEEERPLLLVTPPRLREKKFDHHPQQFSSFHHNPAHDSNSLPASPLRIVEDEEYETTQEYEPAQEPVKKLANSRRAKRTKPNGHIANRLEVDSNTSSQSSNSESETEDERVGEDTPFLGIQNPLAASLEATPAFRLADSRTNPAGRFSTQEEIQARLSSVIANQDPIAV
Sequence of Neurogenic locus notch homolog protein 2 (Homo sapiens) (Q04721 whole entry, looked up, canonical isoform): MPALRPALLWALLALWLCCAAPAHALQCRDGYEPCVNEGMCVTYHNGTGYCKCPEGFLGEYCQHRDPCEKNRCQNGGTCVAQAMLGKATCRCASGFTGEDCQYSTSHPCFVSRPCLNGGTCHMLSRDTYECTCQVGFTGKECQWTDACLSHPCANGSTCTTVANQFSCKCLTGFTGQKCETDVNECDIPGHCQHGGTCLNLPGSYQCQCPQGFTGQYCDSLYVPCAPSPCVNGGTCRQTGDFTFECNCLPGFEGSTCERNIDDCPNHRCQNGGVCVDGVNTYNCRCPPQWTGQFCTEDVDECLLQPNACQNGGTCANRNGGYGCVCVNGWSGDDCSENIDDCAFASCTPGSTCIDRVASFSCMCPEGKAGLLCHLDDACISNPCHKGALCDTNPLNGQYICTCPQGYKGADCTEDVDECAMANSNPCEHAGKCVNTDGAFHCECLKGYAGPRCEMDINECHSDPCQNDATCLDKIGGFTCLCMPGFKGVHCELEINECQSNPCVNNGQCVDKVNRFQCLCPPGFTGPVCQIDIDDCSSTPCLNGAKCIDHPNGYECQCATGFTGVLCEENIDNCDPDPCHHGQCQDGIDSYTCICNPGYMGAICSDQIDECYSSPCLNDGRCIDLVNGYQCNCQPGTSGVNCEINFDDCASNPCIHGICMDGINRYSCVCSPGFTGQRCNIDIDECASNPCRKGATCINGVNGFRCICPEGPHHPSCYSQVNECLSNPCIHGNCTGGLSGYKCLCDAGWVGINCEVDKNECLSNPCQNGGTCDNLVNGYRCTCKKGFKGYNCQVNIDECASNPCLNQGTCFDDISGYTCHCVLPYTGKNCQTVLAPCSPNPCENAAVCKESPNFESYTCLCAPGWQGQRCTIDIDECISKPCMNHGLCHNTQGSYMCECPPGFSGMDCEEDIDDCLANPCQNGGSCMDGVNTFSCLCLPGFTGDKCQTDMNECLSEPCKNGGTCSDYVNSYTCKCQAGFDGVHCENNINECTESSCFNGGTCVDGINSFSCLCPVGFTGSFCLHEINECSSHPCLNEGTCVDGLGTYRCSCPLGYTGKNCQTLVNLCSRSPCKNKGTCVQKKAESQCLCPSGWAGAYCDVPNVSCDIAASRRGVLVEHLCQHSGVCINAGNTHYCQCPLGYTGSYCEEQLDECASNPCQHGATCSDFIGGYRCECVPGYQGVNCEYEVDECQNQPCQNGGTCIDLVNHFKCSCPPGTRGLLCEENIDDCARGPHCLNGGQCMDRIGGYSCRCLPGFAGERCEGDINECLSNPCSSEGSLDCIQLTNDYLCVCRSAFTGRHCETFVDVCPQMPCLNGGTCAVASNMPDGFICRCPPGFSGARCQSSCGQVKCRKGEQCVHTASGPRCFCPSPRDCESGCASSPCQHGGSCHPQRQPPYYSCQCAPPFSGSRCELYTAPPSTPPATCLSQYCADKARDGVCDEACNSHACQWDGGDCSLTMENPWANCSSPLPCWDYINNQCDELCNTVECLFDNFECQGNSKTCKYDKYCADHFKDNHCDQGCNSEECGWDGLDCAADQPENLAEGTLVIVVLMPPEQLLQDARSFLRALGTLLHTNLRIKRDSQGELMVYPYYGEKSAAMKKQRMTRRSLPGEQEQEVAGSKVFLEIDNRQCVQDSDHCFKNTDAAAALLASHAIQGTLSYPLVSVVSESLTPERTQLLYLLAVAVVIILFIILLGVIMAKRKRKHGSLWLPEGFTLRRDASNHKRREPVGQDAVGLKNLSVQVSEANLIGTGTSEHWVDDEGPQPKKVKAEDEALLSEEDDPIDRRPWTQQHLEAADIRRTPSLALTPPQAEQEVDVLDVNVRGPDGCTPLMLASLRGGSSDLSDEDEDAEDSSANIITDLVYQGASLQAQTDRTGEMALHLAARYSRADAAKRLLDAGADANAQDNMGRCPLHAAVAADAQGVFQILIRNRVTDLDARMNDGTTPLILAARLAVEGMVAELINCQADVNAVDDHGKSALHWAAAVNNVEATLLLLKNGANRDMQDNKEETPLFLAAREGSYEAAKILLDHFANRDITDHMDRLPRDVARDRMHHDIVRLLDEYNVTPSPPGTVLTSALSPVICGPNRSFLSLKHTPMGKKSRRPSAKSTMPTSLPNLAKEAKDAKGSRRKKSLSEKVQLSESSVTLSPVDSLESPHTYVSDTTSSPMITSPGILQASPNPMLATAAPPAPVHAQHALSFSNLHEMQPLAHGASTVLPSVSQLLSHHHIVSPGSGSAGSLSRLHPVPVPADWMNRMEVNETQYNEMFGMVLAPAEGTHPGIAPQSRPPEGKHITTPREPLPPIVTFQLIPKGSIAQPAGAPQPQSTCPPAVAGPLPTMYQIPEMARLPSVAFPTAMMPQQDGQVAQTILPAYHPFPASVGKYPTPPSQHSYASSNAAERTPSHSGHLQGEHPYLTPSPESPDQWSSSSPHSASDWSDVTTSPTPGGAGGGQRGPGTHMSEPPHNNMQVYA

| SMILES | composite z-score [1] | composite z-score [2] | composite z-score [3] | composite z-score [4] | composite z-score [5] | composite z-score [6] | composite z-score [7] | z-score [8] | composite z-score [9] | composite z-score [10] |
| --- | --- | --- | --- | --- | --- | --- | --- | --- | --- | --- |
| C[C@H]1C2=C3C(CC[C@H]4C(OCc5ccc(F)cc5C(F)(F)F)OC[C@](C)([C@@H]34)N(C(=O)OC(C)(C)C)C2)C2COC(=O)OCC21 (stereo not given in full) | 0.42 | -0.119 | -0.0325 | 0.226 | 1.43 | 1.71 | 1.03 | 2.53 (inactive) | 1.61 | 0.44 |
| COc1cc2c(cc1OC)CN(C(=O)[C@H]1[C@@H]3C(=O)O[C@@H](c4ccccc4)[C@@H](c4ccccc4)N3[C@@H](c3ccc(OCCO)cc3)[C@]13C(=O)Nc1ccc(C#CC4(O)CCCCCC4)cc13)CC2 | 1.18 | 0.774 | -0.0358 | 0.326 | 1.51 | 1.25 | 1.32 | -0.126 (inactive) | 1.6 | 1.65 |
| C[C@@H]1ON(c2ccc(C(=O)OC(C)(C)C)cc2)[C@H](c2ccc(Br)cc2)[C@H]1C(=O)N1C(=O)OC[C@H]1Cc1ccccc1 | -0.312 | 0.155 | 0.0333 | 0.552 | 1.52 | 1.05 | 1.11 | 0.002 (inactive) | 0.492 | -0.0618 |
| [N-]=[N+]=NCc1ccccc1C[C@@]1(C(=O)NCCN2CCOCC2)N=C(c2ccc(OCCCO)cc2)O[C@@H]1c1ccccc1N=[N+]=[N-] | 0.646 | 1.99 | 0.075 | 0.879 | 0.777 | 0.684 | 1.16 | -1.89 (inactive) | 0.75 | -0.0296 |
| C[C@]1(C(=O)NCCN2CCOCC2)c2ccccc2C(=O)N(Cc2ccc(OC(F)(F)F)cc2)[C@H]1c1ccc(CO)cc1 | 0.0198 | 0.317 | -0.146 | -0.735 | -0.375 | 2.05 | 1.02 | -2.39 (inactive) | 0.045 | -0.236 |
| O=C1OC[C@@H](c2ccccc2)N2CC(/C=C/c3ccccc3)=CC12 (stereo not given in full) | 0.528 | -0.477 | -0.222 | -0.77 | -1.18 | -0.586 | 0.219 | -0.639 (inactive) | -1.31 | -0.268 |
| C[n+]1ccc(CCCO)cc1 | 1.03 | 1.06 | -0.044 | 0.0582 | -1.21 | -0.161 | 1.45 | 1.12 (inactive) | -0.311 | 0.837 |
| O=C1O[C@@H](c2ccccc2)[C@@H](c2ccccc2)N2[C@@H](c3ccccc3OCCO)[C@]3(C(=O)Nc4ccccc43)[C@@H](C(=O)NC[C@H](O)c3ccccc3)[C@H]12 | 0.421 | 0.98 | -0.0937 | 0.0718 | -0.843 | 0.551 | 1.2 | -2.8 (inactive) | -0.127 | -0.226 |
| C=C(CCCC)/C(=C/C[C@@H](OC(C)=O)c1ccc(CO)o1)c1cc(C(=O)OC)ccc1OC | -0.557 | 0.273 | -0.0985 | 0.866 | 0.621 | 1.01 | 1.28 | -0.129 (inactive) | 0.435 | 0.0826 |
| COc1ccc([Si](C)(C)[C@H]2[C@H](CCn3cc(CCO)nn3)O[C@@]3(C(=O)N(Cc4ccc(N5C(=O)c6cccc7cccc5c67)cc4)c4ccccc43)[C@@H]2C)cc1 | -0.619 | 0.355 | -0.0583 | 0.53 | 0.611 | 1.16 | 1.1 | -4.65 (inactive) | 0.372 | 0.0695 |
| O=c1cccc(-c2cccc(Cl)c2)o1 | -0.118 | -0.341 | -0.0937 | 0.299 | -0.0173 | -0.0364 | 0.409 | 2.02 (inactive) | 0.433 | -0.223 |
| [N-]=[N+]=NCc1ccccc1C[C@@]1(C(=O)N2CCCCC2)N=C(c2ccc(OCCCO)cc2)O[C@@H]1c1ccccc1N=[N+]=[N-] | 0.167 | 0.101 | -0.204 | 0.229 | 1.49 | 1.38 | 1.05 | -3 (inactive) | 0.227 | 0.0505 |
| C=CCN1Cc2ccccc2C[C@@]2(N=C(c3ccc(OCCCO)cc3)O[C@H]2c2ccccc2)C1=O | 0.633 | 0.604 | 0.0109 | -0.364 | 1.09 | 1.04 | 1.29 | -1.32 (inactive) | 0.383 | 0.297 |
| COC(=O)[C@@]1(Cc2ccc(OC)cc2)[C@H]2c3cc(C(=O)N(C)C)n(Cc4ccccc4)c3C[C@H]2CN1C(=O)c1ccccc1 | 0.342 | 0.0293 | -0.0066 | 0.0679 | 0.571 | 1.11 | 0.828 | -1.53 (inactive) | 1.06 | -0.0597 |
| C=CC[C@H](OC(=O)Nc1ccc(OC)cc1)c1ccc(O)c2ccccc12 | -0.471 | 0.38 | -0.0894 | 0.517 | 1.28 | 0.473 | 0.933 | 6.36 (inactive) | 0.0069 | 0.176 |
| Cc1c(NC(=O)/C(C#N)=C/C=C/c2ccccc2[N+](=O)[O-])c(=O)n(-c2ccccc2)n1C | -0.0331 | 0.563 | 0.0415 | 0.0448 | 1.03 | 1.1 | 1.13 | -0.844 (inactive) | 0.334 | 0.0352 |
| COC(=O)[C@@]1(Cc2ccc(OC)cc2)[C@H]2c3cc(C(=O)N(C)C)n(CCc4c[nH]c5ccc(O)cc45)c3C[C@H]2CN1C(=O)c1ccccc1 | 1.27 | -0.0234 | 0.147 | 1.04 | 1.69 | 1.91 | 1.25 | 1.5 (inactive) | 1.7 | 0.177 |
| CCCCN1CC=CC23O[C@@H]4C=CCOC(=O)[C@@H]4[C@H]2C(=O)N(C(C)CO)[C@@H]3C1=O (stereo not given in full) | 0.762 | -0.665 | -0.187 | -0.174 | -1.03 | 1.7 | 0.745 | 1.66 (inactive) | -0.0725 | -0.189 |
| C=C(COC)/C(=C/C[C@@H](OC(=O)c1ccncc1)c1ccc(OCCO)cc1)c1cnc2ccccc2c1 | -0.0384 | 0.651 | 0.124 | 1.15 | 1.74 | -0.578 | 1.2 | -1.73 (inactive) | 0.28 | -0.0994 |
| CCOC(=O)C1=CC[C@@H](c2ccccc2)N(S(=O)(=O)c2ccc(C)cc2)C1 | 0.694 | 0.235 | 0.0497 | -0.0495 | 0.681 | -0.273 | 0.643 | -3.73 (inactive) | 0.648 | 0.0274 |
| CCOC(=O)C[C@H]1[C@H](OC(=O)Cc2ccc3c(c2)OCO3)[C@@H](NC(=O)C2CCCCC2)c2cc(OCCCO)ccc2N1C(=O)c1ccc2ccccc2n1 | 0.695 | 0.246 | -0.003 | 0.234 | 0.904 | 0.196 | 0.519 | -2.88 (inactive) | 0.857 | -0.335 |
| COC(=O)Cn1c(C(=O)N2CCCC2)cc2c1C[C@H]1CN(C(=O)c3ccccc3)[C@@](Cc3ccc(F)cc3)(C(=O)OC)[C@@H]21 | -0.366 | 0.281 | -0.0329 | 0.0839 | 0.358 | 2 | 1.07 | -0.566 (inactive) | 0.131 | 0.0845 |

Source: PubChem BioAssay
